Bioassay records: PubChem BioAssay, several laboratories
Shown are actives, neighbours in structure and some others; about 22% of the full set was active somewhere.
Measles CPE – protection of cells from measles virus; 140,000 tested, 1.5% active; protection (pct of control), % at 4 µM; AID 841; Measles virus-infected cells, CPE protection, absorbance; in the data active = protection mostly above about 24%, no sharp cut-off; inactive = mostly below about 26%
CYP2C9 inh – human CYP2C9 inhibition | P11712 | CYP2C9 Supersomes, luciferin-H conversion, luminescence | inhibition, % at 5 µM | 96,000 tested, 20% active | AID 777;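 active = blocking of liver enzyme CYP2C9 beyond about 50% at 5 µM, limit read from the data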
CYP2C19 act – cytochrome P450 2C19 (human) activation. P33261. recombinant CYP2C19, luciferin-H EGE luminescence; hits give high values; 0 = fully inhibited enzyme, 1 = untreated enzyme. AID 1025. activation factor at 5 µM. 96,000 tested, under 10 active;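 active = activation factor of at least 2 at 5 µM in the primary screen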
Target sequence (P33261 whole entry, looked up): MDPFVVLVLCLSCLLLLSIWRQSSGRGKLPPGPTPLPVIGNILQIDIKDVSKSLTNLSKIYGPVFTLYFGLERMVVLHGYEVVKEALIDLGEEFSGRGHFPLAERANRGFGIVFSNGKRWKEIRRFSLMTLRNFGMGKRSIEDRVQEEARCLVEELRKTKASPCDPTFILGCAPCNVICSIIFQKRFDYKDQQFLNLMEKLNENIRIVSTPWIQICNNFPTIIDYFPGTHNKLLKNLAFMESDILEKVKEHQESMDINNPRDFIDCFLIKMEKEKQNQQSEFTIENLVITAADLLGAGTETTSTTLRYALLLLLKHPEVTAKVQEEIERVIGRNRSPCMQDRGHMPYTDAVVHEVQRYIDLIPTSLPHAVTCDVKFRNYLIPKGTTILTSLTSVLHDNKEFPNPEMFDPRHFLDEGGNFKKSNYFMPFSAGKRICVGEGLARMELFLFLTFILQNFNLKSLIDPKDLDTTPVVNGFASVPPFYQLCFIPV
CYP2C19 inhib – human CYP2C19 inhibition | AID 778 | inhibition, % at 5 µM | CYP2C19 Supersomes, luciferin-H EGE luminescence, 30 min | P33261 | 96,000 tested, 21% active;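 active = CYP2C19 inhibition above a set limit at 5 µM in the primary screen, cut at about 50% in these data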
CYP2C9 act – CYP2C9 (human) activation; P11712; recombinant CYP2C9, luciferin-H conversion, luminescence; hits give high values; factor 1 = untreated enzyme, 0 = blocked; activation factor at 5 µM; 96,000 tested, 1.4% active; AID 1024;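 active = activation factor of 2 or more for CYP2C9 at a 5 µM dose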
Of the large screens only hits and unclear results are named; the others gave an inactive call.

CCOc1cc(CNc2ccc3cn[nH]c3c2)ccc1OC	CYP2C9 inh 75, CYP2C19 inhib 88
CCCC(=O)Nc1ccc(C(=O)Nc2cc(C(F)(F)F)ccc2Cl)cc1	none
Cc1ccc(-c2nc3cccnc3s2)cc1NS(=O)(=O)c1ccc2c(c1)OCCO2	CYP2C9 inh 74
CCS(=O)(=O)N1CCC(C(=O)N2CCc3ccccc3C2)CC1	CYP2C19 inhib 60
CSc1nc2ccc(S(=O)(=O)N3CCCC3)cc2s1	CYP2C9 inh 53, CYP2C19 inhib 99
O=C(Cc1ccc(-n2c(=S)[nH]c3ccccc3c2=O)cc1)N1CCN(c2ccccc2)CC1	CYP2C19 inhib 55
COC(=O)c1cc(OC)c(OC)cc1NC(=O)CN1CCCCC1	none
CCOC(=O)Cn1nc(/C=C/c2ccccc2)ccc1=O	none
Cc1oc2c(CN3CCCC3)c(O)ccc2c(=O)c1Oc1ccccc1Br	Measles CPE 19.4
O=C(Cn1ccc([N+](=O)[O-])n1)NCc1ccco1	none
O=C(/C(=C/O)N=Nc1ccccc1)c1ccncc1	CYP2C9 inh 68, CYP2C19 inhib 96
O=C1c2cccc3cccc(c23)C(=O)N1c1nncs1	none
COC(=O)C1=C(C)N=C2SC(C#N)=C(N)N2C1c1cccc(OC)c1 (configuration not stated)	CYP2C9 inh 92, CYP2C19 inhib 96
COC(=O)c1ccc(Cl)c(NC(=O)CN(c2ccccc2)S(=O)(=O)c2ccc(OC)cc2)c1	none (no result: CYP2C9 inh, CYP2C19 act, CYP2C19 inhib, CYP2C9 act)
Cc1ccc(S(=O)(=O)CCc2nnc(NC(=O)c3ccccn3)s2)cc1	none
O=C(COc1ccccc1Cl)N1CCN(c2ccc([N+](=O)[O-])c(N3CCCCC3)c2)CC1	CYP2C9 inh 84.2, CYP2C19 inhib 59.1
Cn1nc(-c2ccc(C(=O)NCC3CCCO3)cc2)c2ccccc2c1=O (configuration not stated)	none (no result: Measles CPE)
CCCC(=O)Nc1c2c(nn1-c1ccc(OC)cc1)CS(=O)(=O)C2	none
O=S(=O)(c1ccc(Br)s1)N1CCCCC1	CYP2C19 inhib 73
CC(C)Cc1nc2oc3c(=O)[nH]cnc3c2c2c1CCC2	none
Cn1c(SCC(N)=O)nnc1-c1ccccc1	none
Cc1n[nH]c(=O)nc1NCCN(C)C	none
CSCC[C@H](NC(=O)OC(C)(C)C)C(=O)N1CCC(C(=O)N[C@H](C(=O)O)C(C)C)CC1	none
CCCCOc1ccc(C(=O)O)cc1	none
Cn1c(=O)c2c(nc(NCCCO)n2Cc2cccc(C(F)(F)F)c2)n(C)c1=O	CYP2C19 inhib 58.6
Cc1nc(NCC2CCCO2)c2nnn(Cc3ccccc3Cl)c2n1 (configuration not stated)	CYP2C19 inhib 56.3, CYP2C9 act 2.2
Cc1cccc(CSc2nc3c(c(=O)[nH]2)CCCC3)c1	none (no result: CYP2C9 inh, CYP2C19 act, CYP2C19 inhib, CYP2C9 act)
O=C(Nc1ncc2c(n1)CC(c1ccccc1)CC2=O)c1ccco1 (configuration not stated)	none (no result: CYP2C9 inh, CYP2C19 act, CYP2C19 inhib, CYP2C9 act)
COc1ccc(N2CCN(c3nc(NCCc4ccc(OC)c(OC)c4)nc(OC)n3)CC2)cc1	CYP2C9 inh 83, CYP2C19 inhib 82
COCCCNC(=O)Cn1cc2c(n1)CCCCC2	none
CCn1c2ccccc2c2cc(N=C3SC(CC(=O)Nc4ccccc4)C(=O)N3C)ccc21 (configuration not stated)	CYP2C9 inh 87.1
Cc1ccc(NC(=O)N/C=C/c2ccco2)c(C)c1	CYP2C9 inh 61.0, CYP2C19 inhib 76.4
Cc1cc(C)n(-c2nc3ccccc3c(=O)n2OCC(=O)OCc2ccccc2)n1	none
CCNC(=O)C1CC(=O)N(c2ccc(Br)cc2)C1 (configuration not stated)	CYP2C19 inhib 70
CC(C)COc1ccc(CSCCNC(=S)Nc2ccccc2)cc1	CYP2C9 inh 58
Cc1cc(Cl)ccc1OCC(=O)Nn1c(C)ccc1C	CYP2C19 inhib 94
COc1ccc(C2CC(=O)N3C(=C2C#N)SCC3(O)c2ccccc2)cc1 (configuration not stated)	CYP2C9 inh 99.5, CYP2C19 inhib 83.9
COc1cc(S(=O)(=O)Nc2cc(C)cc(C)c2)ccc1F	none (no result: CYP2C9 inh, CYP2C19 act, CYP2C19 inhib, CYP2C9 act)
Cc1c(C(=O)NCc2ccccc2)oc2ccc(S(=O)(=O)N3CCC4(CC3)OCCO4)cc12	CYP2C9 inh 55
COc1cc2c(cc1OC)C(C(=O)N1CCN(c3ccccn3)CC1)C(c1cccs1)N(C)C2=O (configuration not stated)	none
Cc1cccc(C)c1-n1nnnc1C1(Nc2ccccc2)CCCCC1	CYP2C9 inh 61, CYP2C19 inhib 61
